Consider 91 compounds from PubChem BioAssay AID504766 (The Scripps Research Institute Molecular Screening Center, 2011).

Structures are written as SMILES. The whole screen tested about 340,000 compounds, of which about 3,400 (1%) were called active. The entries come from a sample that favours actives as a whole. Values without a mark were called inactive.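 The calls were made as follows: active = inhibition above the mean over all tested compounds plus 3 SD (cut at about 4.2% in these data); inactive = the rest.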

Sequence of Nuclear receptor subfamily 0 group B member 1 (Homo sapiens) (P51843 207-470 limits assumed): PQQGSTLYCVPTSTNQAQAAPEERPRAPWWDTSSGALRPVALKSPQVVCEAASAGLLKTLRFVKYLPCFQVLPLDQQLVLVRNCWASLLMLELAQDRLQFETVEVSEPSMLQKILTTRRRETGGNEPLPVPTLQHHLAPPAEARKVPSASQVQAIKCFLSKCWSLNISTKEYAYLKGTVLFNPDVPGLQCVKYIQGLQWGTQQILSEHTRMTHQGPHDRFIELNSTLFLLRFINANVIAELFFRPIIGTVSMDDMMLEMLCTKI

The assay concerns the target Nuclear receptor subfamily 0 group B member 1 (Homo sapiens) (UniProt P51843). The assay is described as follows: relief of DAX1 transcriptional repression – cell-based, HEK293, Gal4-DAX1, luciferase luminescence, primary screen (AID 504766).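 Also: 0% = DAX1-transfected cells with DMSO and 100% = empty-vector control cells with DMSO; inhibition shows as a rise in luminescence from relieved DAX1 repression.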 Particulars: HEK293 Gal4-DAX1 luciferase reporter, at 6.75 µM, active compounds read high. On the technique in general: Reporter assays use an easily measured gene product as a stand-in for the process of interest.
One may read the inhibition as the drop in the measured response relative to a control, in per cent. As for `COc1ccc(-c2noc(-c3cccc(OC)c3OC)n2)cc1OC`, the inhibition is 4.33% (active). To `C=CCOc1ccccc1/C=N/NC(=O)Cc1ccccc1` belongs 0.28%. Regarding `C[C@@H]1CN([C@H](C)CO)C(=O)CCCn2cc(nn2)CO[C@H]1CN(C)S(C)(=O)=O`, the inhibition was 0.1%. To `Cc1cc(C)c(C#N)c(SCc2ccc3c(c2)OCO3)n1` belongs -0.08%; to `CCOC(=O)CSc1nccc(N(C)C)c1C#N`, 0.68%. Under `Cc1cccc(S(=O)(=O)N(C)C[C@H]2OCc3cnnn3CCCC(=O)N([C@@H](C)CO)C[C@H]2C)c1` stands 2.68%; under `Cc1nnc(SCc2nc3ccccc3nc2C)s1`, 0.55%. To `Cc1ccc(NC(=O)N2CCC(O)(c3cccnc3)CC2)cc1` belongs 4.28% (active); to `CN(C)/C=C(/C(=O)c1ccc(F)cc1)S(=O)(=O)c1ccc(F)cc1`, 7.15% (active); to `c1c2c(cc3sc(N4CCCCC4)nc13)OCCO2`, -5.28%.

`Cc1cc(C)n(-c2ccc3nncn3n2)n1`: the inhibition was 0.66%. To `CC(C)NC(=O)Nc1ccc2c(c1)C(=O)N([C@H](C)CO)C[C@H](C)[C@@H](CN(C)Cc1ccc(C(F)(F)F)cc1)OCCCC[C@@H](C)O2` belongs 0.43%; to `Cc1ccccc1OS(=O)(=O)c1cccc([N+](=O)[O-])c1`, 1.42%; to `CCc1ccc(NC(=O)CN2C(=O)CSC2=O)cc1`, 1.29%. Turning to `CCCCCCOC(=O)NCC(O)c1ccccc1` (stereo unspecified), the inhibition was 4.4% (active). `COc1cccc(/C=C2\SC(=S)N(CCCC(=O)N3CCOCC3)C2=O)c1`: the inhibition was -0.53%. To `COc1ccc(CN2C(=O)C(CC(=O)NCc3cccc4ccccc34)CC(C(=O)N3CCOCC3)=C2C)cc1` (stereo unspecified) belongs 0.04%; to `O=C(CSC(=S)N1CCOCC1)c1ccccc1`, -3.24%. As to `Cc1nnc(SC(C)C(=O)c2c[nH]c3ccccc23)n1C1CC1` (stereo unspecified), the inhibition is 0.71%.

As to `Cc1cc(OCC(=O)Nc2nccs2)c2c(C)c(C)c(=O)oc2c1`, the inhibition is 0.98%.

On to `CC(=O)OCCC(C)C`, for which the inhibition is 5.92% (active). Under `CN1OC[C@@H]2CN(C(=O)c3ccc(-c4ccccc4)cc3)[C@H](c3ccc(-c4cccc(F)c4)cc3)C[C@@H]21` stands -0.68%; under `C/C(COc1ccccc1)=N\NC(=O)c1nnn(-c2nonc2N)c1-c1ccc(C)cc1`, 1.15%.

`FC(F)(F)c1cccc(Cc2noc(CN3CCC(N4CCCCC4)CC3)n2)c1`: the inhibition is 0.44%. Turning to `COc1ccc(/C=C2/CCCc3ccccc3C2=O)cc1`, the inhibition is -1.11%. `N#C/C=C1\Sc2ccccc2C(=O)N1CC(=O)N1CCN(S(=O)(=O)c2ccccc2)CC1`: the inhibition is 4.84% (active). To `COc1ccc(OC)c(NC(=O)C2CCCN2S(=O)(=O)c2ccc3c(c2)CC(C)N3C(C)=O)c1` (stereo unspecified) belongs 1.18%; to `CCC1NC(=O)c2cccnc2-n2c1nc1ccc(C)cc1c2=O` (stereo unspecified), 0.22%; to `CC1CCCCC12NC(=O)N(CC(=O)N1CCN(c3ccccc3)CC1)C2=O` (stereo unspecified), 1.67%. To `COc1ccc(-c2nnc(SC(=O)N3c4ccccc4Sc4ccccc43)o2)cc1` belongs -1.53%; to `COc1ccc(N2CCN(C(=O)C3CCN(S(=O)(=O)c4ccc(C)cc4)CC3)CC2)cc1`, 7.45% (active). As to `CN(C)c1ccc(-c2nnc(-c3cccnc3)o2)cc1`, the inhibition is 2.53%.

As for `CC(=O)Nc1ccc2c3c(ccc([N+](=O)[O-])c13)CC2`, the inhibition is -0.19%. To `Cc1ccc(S(=O)(=O)N(CCc2ccccc2)c2ccc3c(c2)C2CC3CCN2C(=O)OCc2ccccc2)cc1` (stereo unspecified) belongs -0.92%.

Consider `O=C(OCC(=O)N1CCCCCC1)c1cccc(Cl)c1Cl`, for which the inhibition is 3.82%. For `O=C(Nc1cc(F)ccc1F)c1ccc2c(=O)n3c(nc2c1)CCC3`, the inhibition was 3.09%.

Take `O=C1c2ccccc2C(=O)c2c1cccc2N1CCN(CCO)CC1`: the inhibition was 0%. In the case of `O=C(NCc1nnnn1-c1ccc(Cl)cc1)c1ccc2c(c1)OCO2`, the inhibition was 0.46%. Under `COc1ccc(C2Nc3ccccc3C(=O)N2c2ccc(F)cc2)cc1Cn1nnc2ccccc21` (stereo unspecified) stands -0.72%. On to `O=C(Nc1ccc2ccccc2c1)/C(=C\c1ccc2c(c1)OCO2)NC(=O)c1ccco1`, for which the inhibition is -1.35%. Regarding `C[C@H]1CN([C@@H](C)CO)C(=O)c2cc(Br)cnc2O[C@H]1CN(C)S(=O)(=O)c1cccs1`, the inhibition is 0.93%. To `CC(Sc1ncnc2c1cnn2-c1ccccc1)C(=O)Nc1ccc(N2CCOCC2)cc1` (stereo unspecified) belongs -0.48%; to `O=C(CSc1ccc(Cl)cc1)NC1CC1`, 0.27%. On to `C[C@@H]1CN([C@@H](C)CO)C(=O)c2cc(Br)cnc2O[C@@H]1CN(C)C(=O)C1CCCCC1`, for which the inhibition is 1.82%. Take `COC(=O)C1C(=O)c2c([nH]c(C(=O)OCCSC)c2C)CC1C` (stereo unspecified): the inhibition was 5.56% (active). To `COCOCCn1cc(CN2CCS(=O)(=O)N(Cc3ccc(-c4ccc(OC)cc4)cc3)C(CC(C)C)C2=O)nn1` (stereo unspecified) belongs -0.18%. Under `O=C(/C=C/c1ccc2c(c1)OCCO2)c1ccc(O)cc1` stands 16.4% (active). Under `N#CCCN1CCN(S(=O)(=O)c2ccc(S(=O)(=O)N3CCCC3)cc2)CC1` stands 2.37%; under `Cc1cccc(NC(=O)Nc2ccc3c(c2)OCO3)n1`, 3.3%.

For the compound `C=CCSC(CC)(CC)C(N)=O`, the inhibition is 4.43% (active). Consider `CCCCCCNC(=O)O[C@H]1CN(C(=O)OC(C)C)N(C(=O)OC(C)C)[C@@H]2CN(S(=O)(=O)c3ccc(C)cc3)C[C@]12O`, for which the inhibition was 0.72%. Under `C[C@H]1CN([C@@H](C)CO)C(=O)c2cc(-c3ccccc3F)cnc2O[C@H]1CN(C)C(=O)C1CCOCC1` stands 1.09%; under `O=C(Nc1ccccc1F)c1ccc2c(c1)OCO2`, 4.59% (active); under `C=CCOc1ccccc1CNn1c(C)n[nH]c1=S`, 0.12%. To `C[C@H]1CN([C@@H](C)CO)C(=O)CCCn2cc(nn2)CO[C@@H]1CN(C)S(=O)(=O)c1ccccc1C#N` belongs 0.36%; to `Brc1ccccc1C1N=C(c2ccccc2)NO1` (stereo unspecified), 1.91%. Under `O=C(CSc1nc2ccccc2s1)Nc1ccc(C(=O)O)cc1` stands 4.73% (active). `CC1CN(C(=O)c2cccc(NS(=O)(=O)c3ccc(Br)cc3)c2)CC(C)O1` (stereo unspecified): the inhibition was 0.52%. Under `CCN(CC)N=Nc1cccc(NC(C)=O)c1` stands 8.01% (active); under `O=C(COC(=O)c1ccc(O)cc1O)c1ccc2c(c1)OCCO2`, -0.46%; under `Cc1ccc(-c2csc(NC(=O)C3=COCCO3)n2)cc1C`, -1.52%. Regarding `CCOc1ccc2cc(C#N)c(SCC(=O)OC)nc2c1`, the inhibition is 4.25% (active). To `C[C@@H]1Cn2cnc(C(=O)Nc3ccc(CNC(=O)OC(C)(C)C)cc3)c2C(=O)N1` belongs -0.54%. Under `CN(C)C(CNC(=O)c1cc(Br)c(Br)s1)c1ccco1` (stereo unspecified) stands -0.16%; under `CC(C)CCOc1ccc(C(=O)Nc2cc(S(=O)(=O)N3CCOCC3)ccc2N2CCOCC2)cc1`, 1.57%; under `N/C(=N\OS(=O)(=O)c1cccc([N+](=O)[O-])c1)c1ccncc1`, 4.92% (active). Under `CC(=O)NN1C(=O)c2ccccc2NC1c1ccccc1` (stereo unspecified) stands -1.71%; under `O=c1[nH]c2ccccc2n1C1CCN(CCOc2ccccc2)CC1`, -1.06%; under `O=C(COc1ccc(Br)cc1)OCC(=O)c1ccc[nH]1`, -1.15%.

Turning to `CCn1c(SCC(=O)NC2CC2)nnc1-c1ccccc1OC`, the inhibition is 1.22%. Regarding `O=C(Nc1ccc2c(c1)OCO2)c1ccc(N2C(=O)c3ccccc3C2=O)cc1`, the inhibition was 0.86%. To `N#Cc1c(C(F)(F)F)cc(-c2ccccc2)nc1SCC(=O)N1CCOCC1` belongs -0.64%. Under `CCN(CC)CCNc1ccc(Cl)cc1[N+](=O)[O-]` stands 0.15%; under `CCOC(=O)/C(C#N)=C/c1ccc(N2CCN(Cc3ccccc3)CC2)cc1`, -0.11%; under `Nc1cccc(-c2cc(-c3ccccc3)nc(-c3cccc(N)c3)n2)c1`, -0.66%. With `O=C(COC(=O)c1ccc(F)cc1)NCCCc1ccccc1`, the inhibition was 1.34%. For the compound `O=C(Nc1ccc(C2CC2(Cl)Cl)cc1)c1cccc([N+](=O)[O-])c1` (stereo unspecified), the inhibition is 4.49% (active). To `O=C(Nc1ccc(Cl)cn1)c1ccccc1-c1ccccc1` belongs 1.12%; to `Cc1ccc(-c2ccc(C3=CC(=O)CC(C)(C)C3=O)cc2)cc1`, 3.24%. To `Cc1cc2[nH]ncc2cc1NC(=S)NC(=O)c1ccccc1` belongs 5.71% (active); to `CC1C(=O)N(Cc2cn(CC3CCCCC3)nn2)CCS(=O)(=O)N1Cc1ccc(-c2cccc(N(C)C)c2)cc1` (stereo unspecified), 0.14%; to `CC(C)CNS(=O)(=O)c1ccc(C(=O)Nc2ccc3c(c2)OCO3)cc1`, 0.58%. Turning to `COc1ccc(S(=O)(=O)N2CCC(C(=O)NCCC(=O)NCCc3cccc(F)c3)CC2)cc1`, the inhibition is 0.25%. To `COc1ccc(NC(=O)CN2C(=O)CSc3ccc(S(=O)(=O)N4CCC(C)CC4)cc32)cc1` belongs -0.82%; to `CCNc1nc(-c2cc3ccccc3o2)cs1`, 4.56% (active); to `C[C@H]1NS(=O)(=O)c2cc(Cl)ccc2O[C@@H]1c1ccccc1`, -0.34%. In the case of `COc1cccc(OC)c1C(=O)NC(=S)Nc1ccc(N2CCOCC2)c(Cl)c1`, the inhibition was 0.83%.

Take `O=C(CNC(=O)c1cc(=O)[nH]c2ccccc12)Nc1ccc(F)c(F)c1`: the inhibition is 7.53% (active). For `CCOC(=O)c1cnn2c(SC)ncnc12`, the inhibition is 0.53%. As for `C[C@H]1CN([C@@H](C)CO)C(=O)CCCn2cc(nn2)CO[C@@H]1CN(C)S(=O)(=O)c1cccc(C#N)c1`, the inhibition is -0.32%. Under `O=C(C1CCC1)N1CCN(c2ccccc2)CC1` stands 0.59%.
